# High-throughput results as filed in PubChem BioAssay.
# The list is not random: actives were taken first. Their share in the collection is about 9.2%.
# NPC1 promoter act – qHTS Assay for NPC1 Promoter Activators; 2.4% of 320,000 active; AID 485313, 2010; Huh7 NPC1 promoter luciferase reporter, 24 h; Potency, µM (highest dose often 9.22 µM), for inactives: at the top dose activation, hits mostly activators; also: % of control where 0% means no effect; nearly all actives have a fitted effect of over 60% in size
#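 Compounds in DMSO were transferred onto Huh7 NPC1-luciferase reporter cells pre-incubated 2 h; after 24 h at 37 °C, Amplite reagent was dispensed and luminescence recorded 10 min later.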
# ELG1 DNA repair – qHTS screen for small molecules that inhibit ELG1-dependent DNA repair in human embryonic kidney (HEK293T) cells expressing luciferase-tagged ELG1. HEK293T ELG1-luciferase reporter, luminescence, 16 h; DNA damage induced by 5-fluorouridine. 2.3% of 330,000 active. Potency, µM (doses to about 46.1 µM), without a hit: top-dose activity change, negative = inhibition, actives largely listed as inhibitors; also: % is scaled to controls: 0 for no effect and ±100 for the full control effect; nearly all actives have a fitted effect of over 55% in size
#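 Step one: seed 2,000 cells per well. Step two: pin-transfer compound or DMSO alongside 5-fluorouridine. Step three: incubate 16 hr, 37 °C, 5% CO2. Step four: add ONE-Glo, wait 30 min, read luminescence.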
# ELG1 genotox – qHTS screen for small molecules that induce genotoxicity in human embryonic kidney (HEK293T) cells expressing luciferase-tagged ELG1; HEK293T ELG1-luciferase reporter, luminescence, 16 h; 1.3% of 330,000 active; AID 504466, 2011; Potency, µM (top dose mostly 46 µM), without a hit: top-dose activity change, positive = activation, usual class: activators; also: % of control where 0% means no effect; nearly all actives have a fitted effect of over 60% in size
#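 Screening used a luciferase reporter fused to human ELG1 in HEK293T cells. Luminescence was read on a CCD plate imager after 16 hr exposure and 30 min ONE-Glo incubation.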
# FLuc modulator – qHTS profiling assay for firefly luciferase inhibitor/activator using purifed enzyme and Km concentrations of substrates (counterscreen for miR-21 project); Luciferin 4-monooxygenase (Photinus pyralis), P08659; purified FLuc, Km substrates, luminescence inhibition; Potency, µM (series often up to 57.5 µM), inactives show at the top dose activity change, negative = inhibition, most hits filed as inhibitors; 6.9% of 360,000 active;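 also: plate controls were vehicle for no effect and reference inhibitor for full effect; nearly all actives have a fitted effect of over 55% in size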
# Target sequence (P08659 whole entry, looked up): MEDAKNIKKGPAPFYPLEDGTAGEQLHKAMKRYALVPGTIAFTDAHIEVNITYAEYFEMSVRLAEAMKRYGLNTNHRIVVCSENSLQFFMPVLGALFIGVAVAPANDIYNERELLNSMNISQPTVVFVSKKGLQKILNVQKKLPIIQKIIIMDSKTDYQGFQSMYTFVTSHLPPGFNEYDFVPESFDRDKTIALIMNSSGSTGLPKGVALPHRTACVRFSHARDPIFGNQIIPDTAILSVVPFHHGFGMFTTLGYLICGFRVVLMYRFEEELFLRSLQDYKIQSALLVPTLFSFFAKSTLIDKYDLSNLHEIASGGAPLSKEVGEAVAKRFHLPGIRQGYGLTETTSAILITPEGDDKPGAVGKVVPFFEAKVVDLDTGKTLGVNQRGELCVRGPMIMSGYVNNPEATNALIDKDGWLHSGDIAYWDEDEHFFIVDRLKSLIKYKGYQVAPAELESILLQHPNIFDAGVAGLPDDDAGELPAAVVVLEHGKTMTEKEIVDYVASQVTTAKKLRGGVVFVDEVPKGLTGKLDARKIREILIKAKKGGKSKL
#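 Purified P. pyralis luciferase, 10 nM final, with Km-level 10 uM D-luciferin and 10 uM ATP in 50 mM Tris acetate pH 7.5, 10 mM Mg acetate, 0.01% Tween-20, 0.05% BSA; 6-point qHTS titration about 60 µM downward; luminescence read.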
# SMN2 splice enh – qHTS Assay for Enhancers of SMN2 Splice Variant Expression. HEK293 SMN2-luciferase splicing reporter, luminescence, 30-36 h. Potency, µM (top dose mostly 46.1 µM), inactives show at the highest dose activity change, positive = activation, usual class: activators. 2.8% of 210,000 active. AID 1458, 2008; also: % of control where 0% means no effect; nearly all actives have a fitted effect of over 55% in size
#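 qHTS luciferase splicing reporter: luminescence rises when SMN2 exon 7 is included in transfected HEK293 cells. Compound exposure lasted 30-36 h at 37C, with 4.5 mM final sodium butyrate as control, followed by a ONE-Glo read.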
# Rab9 promoter act – qHTS Assay for Rab9 Promoter Activators; Potency, µM (top dose mostly 9.22 µM), for inactives: top-dose activation, negative = inhibition, most hits filed as activators; 2.8% of 320,000 active; Huh7 Rab9 promoter-luciferase reporter, luminescence, 24 h; also: % of control where 0% means no effect; nearly all actives have a fitted effect of over 60% in size
#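 Cells were plated at 1500 per well in reduced-serum medium with 10% FBS and left 2 h. Compound in DMSO was then added for 24 h at 37 °C. Reporter signal was read by luminescence after 10 min with luciferase detection reagent.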
# The depositor's hits bear a star; ? = inconclusive; · = not tested or not shown; [ ] = remark or other dose. Calls follow the shape of the dose curve; as a rule, active = well fitted curve in the direction sought with a large enough effect; inconclusive = small, poorly fitted or top-dose-only effect, or another doubt; inactive = no such curve, though single readings can be large; an effect the other way counts as inactive or inconclusive. Potency is read from the fitted curve at half-maximal effect.
SMILES,NPC1 promoter act,ELG1 DNA repair,ELG1 genotox,FLuc modulator,SMN2 splice enh,Rab9 promoter act
CCOc1ccc(NC(=O)N(Cc2cn(CC)c3ccccc23)C2CCCCCC2)cc1,·,·,·,-14.0%,?,·
CCCCN(Cc1ccccc1)C(=O)c1oc(=O)c2ccccc2c1-c1ccc(C)cc1,·,·,·,-9.7%,-6.3%,·
CSCC[C@@H](C(=O)Nc1ccc2c(c1)OCCO2)N1Cc2ccccc2C1=O,9.4%,?,?,19µM*,20.2%,5.0%
COc1ccccc1OCCNC(=O)c1cccc(S(=O)(=O)N2CCN(C)CC2)c1,-4.5%,11.4%,11.7%,13.5µM*,·,1.1%
N#Cc1ccc(CS(=O)(=O)c2ccccc2)cc1,·,·,·,·,5.5%,·
Cc1ccc(Nc2nc(Cl)c(C=O)s2)cc1Cl,-7.1%,17.0%,-2.3%,21.3µM*,4.5%,-0.3%
O=c1[nH]c(SCc2ccccc2)nc2ccsc12,6.5%,?,15.6%,16.9µM*,?,8.2%
Cc1ccc(S(=O)(=O)NC2=NCN(CC(=O)O)CN2)cc1,-0.9%,4.0%,-3.1%,0.2%,·,-5.7%
Cc1noc(NS(=O)(=O)c2ccc(N/C=C\C(=O)c3cccs3)cc2)c1C,-5.3%,-7.7%,4.0%,16.9µM*,-2.1%,-6.3%
O=C(N/N=C/c1c[nH]c2ccccc12)c1ccc(Br)cc1,25.7%,?,?,6.75µM*,·,?
Fc1c(F)c(F)c(CSc2nc3ccccc3[nH]2)c(F)c1F,2.2%,?,?,?,-2.4%,5.1%
Cc1cccc(C)c1NC(=O)CNC(=O)C(C)NC(C)c1ccccc1Br (stereo not drawn),-3.3%,6.5%,5.5%,6.5%,·,0.8%
Cc1cc(C(=O)NCc2cccc(Br)c2)c2c(C)nn(-c3ccccc3)c2n1,·,·,·,-3.2%,·,·
Cc1cc(C)c2c(NC(=O)c3ccccc3Cl)c(C(=O)NCc3ccc(Cl)cc3)sc2n1,·,·,·,-5.2%,5.4%,·
CSc1nc(N)nc2c1ncn2CC(=O)NCc1ccc2[nH]ccc2c1,·,23.1µM*,-5.7%,·,·,·
O=C(Nc1cccc(Cl)c1)c1ccc(F)c(S(=O)(=O)N2CCN(c3ccccn3)CC2)c1,-4.9%,13µM*,-0.8%,-2.5%,-35.9%,-5.8%
COC(=O)c1ccc(N/N=C/c2cc([N+](=O)[O-])cc(OC)c2O)cc1,6.2%,?,9.8%,?,·,-1.8%
Cc1ccc(C2C(N)C(=O)N2c2ccc(C)cc2)cc1 (stereo not drawn),-5.4%,-5.1%,1.6%,1.7%,·,-4.3%
O=C(Nc1nc2ccccc2s1)c1ccc([N+](=O)[O-])o1,?,?,6.6%,6.75µM*,·,?
C(=N\n1cnnc1)/c1ccc(N2CCOCC2)cc1,0.8%,16.2%,11.8%,?,1.7%,7.0%
CN1CCN(C(=O)c2cc3sc4ccccc4c3s2)CC1,0.631µM*,?,?,3.01µM*,·,0.708µM*
COc1ccc(C2NN=C(c3ccc(C)cc3)S2)cc1OC (stereo not drawn),2.24µM*,?,?,2.39µM*,11.2µM*,1.41µM*
Cc1cccc(NS(=O)(=O)c2cc(C(=O)OCC(=O)Nc3cc(C)on3)ccc2C)c1,-4.8%,4.6%,0.9%,5.9%,-2.8%,1.5%
O=C(Nc1ccccc1)Nc1ccc(Cl)c([N+](=O)[O-])c1,13.0%,?,-11.4%,19µM*,-4.4%,12.5%
Cc1cccc(NS(=O)(=O)c2ccc3c(c2)OCC(C(=O)N2CCCC2)O3)c1C (stereo not drawn),·,·,·,-10.3%,·,·
SMILES,NPC1 promoter act,ELG1 DNA repair,ELG1 genotox,FLuc modulator,SMN2 splice enh,Rab9 promoter act
CCC(C)Cn1c(C(C)C)nc2ccccc21 (stereo not drawn),-10.3%,-10.6%,-7.9%,-0.8%,-2.5%,-4.4%[1.84 µM]
O=C1CSC2(C(=O)N(Cc3ccccc3F)c3ccccc32)N1c1cccc(C(F)(F)F)c1 (stereo not drawn),·,·,·,-1.2%,·,·
C=CCC1(CC=C)CCCN1C(=O)c1cc(COc2ccc(C)nc2)on1,-24.1%,?,17.3%,19µM*,·,-28.9%
CCc1ccc(/C=N/NC(=O)c2ccccn2)cc1,0.447µM*,?,?,0.477µM*,·,0.126µM*
Cc1c(C)c2ccc(OCC(=O)Nc3cccnc3)c(C)c2oc1=O,?,?,?,10.7µM*,·,19.8%
O=C(NCCc1ccccc1)c1cc(-c2ccco2)on1,2.51µM*,?,?,6.01µM*,10µM*,2.82µM*
COC(=O)/C(=C1/Oc2ccc(C(C)(C)C)cc2S1)C(F)(F)F,?,?,?,4.78µM*,-16.2%,?
COC(=O)c1ccccc1NC(=O)c1oc2ccc3c(c2c1C)C(=O)CC(C)(C)O3,·,·,·,5.36µM*,·,·
O=C(Cc1ccccc1)N/N=C/c1ccc2cccc(O)c2n1,-0.1%,-9.2%,0.0%,19µM*,·,-3.1%
Cc1cnc(NC(=O)CC2CCCC2)s1,?,?,?,?,17.8µM*,?
COc1ccccc1CNC(=O)CN(C)S(=O)(=O)c1ccc(Br)s1,-0.9%,-10.9%,-7.8%,-2.0%,·,-2.2%
Cc1nc(C)c(C(=O)N2CCCC(C(=O)c3ccc4ccccc4c3)C2)s1 (stereo not drawn),7.0%,-27.2%,-9.2%,-1.8%,·,-0.2%
Cc1ccc(C(=O)Nc2ccc(N3CCN(C)CC3)cc2)cc1C,0.794µM*,?,1.83µM*,3.38µM*,·,0.708µM*
CCOc1ccccc1N1CCN(C(=O)CCCN2C(=O)c3cccc4cccc(c34)C2=O)CC1,-0.1%,23.1µM*,-5.1%,1.1%,0.1%,-1.7%
CCN(CC(=O)NCc1ccc(Cl)cc1)C(=O)CSc1ccc(Br)cc1,?,-22.1%,-16.9%,5.4%,·,6.0%
Nn1c(-c2ccccc2)nc2cc(Cl)ccc2c1=O,0.9%,-8.6%,2.0%,5.4%,·,-1.6%
CN1CCN(C(=O)Cn2c(-c3cccs3)cc3ccccc32)CC1,·,·,·,-1.9%,·,·
CC1=CC2=NC(=O)/C(=C\c3cc(C)n(-c4cccc(Cl)c4)c3C)C(=N)N2O1,0.8%,?,4.8%,?,-21.9%,1.0%
COc1ccccc1CNC(=O)c1cccc(S(=O)(=O)N2CCCC2)c1,-2.9%,-2.3%,-1.1%,4.2%,·,-0.2%
COc1ccc(-c2nnc(Nc3nc4c(OC)cccc4s3)o2)cc1,6.6%,-11.6%,?,5.36µM*,1.0%,-8.9%
CCN1CCc2nc(NC(=O)c3ccc4c(c3)OCCO4)sc2C1,?,?,?,10.7µM*,?,?
